Measurements reported in PubChem BioAssay (NCATS).
Inconclusive results are not listed. Where a call stands in place of a potency, no number is given. The source made the active and inactive calls. Calls follow the shape of the dose curve; as a rule, active = well fitted inhibition curve with a large enough effect; inconclusive = small, poorly fitted or top-dose-only effect; inactive = flat fitted curve, though single readings scatter.

test system: MKL-1; test: qHTS assay to identify novel small-molecules to repurpose for Merkel cell carcinoma treatment (AID 1296009); details: MCC and control cell lines, CellTiter-Glo viability, 72 h; series mostly up to 46 µM; also: nearly all actives have a fitted effect of over 60% in size
Outline: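 qHTS format: cells treated with library compounds in DMSO across 8 (NPC) or 11 (MIPE) concentrations. Readout after 72 hr at 37 degree celsius was CellTiter-Glo luminescence.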

Which Potency does the source give for Cc1cc(C)c(/C=C2\C(=O)Nc3ccccc32)[nH]1 here?
The Potency was “inactive”.

CC(=O)OC(C)C[N+](C)(C)C (centres undefined) was tested. Which Potency did it give?
Its Potency is “inactive”.

With CCn1cc(C(=O)O)c(=O)c2cc3c(cc21)OCO3 as the compound, how does the Potency read?
Its Potency is “inactive”.

With CC(=O)Nc1nnc(S(N)(=O)=O)s1 as the compound, how does the Potency read?
Its Potency is “inactive”.

For NC(=Nc1ccccc1)Nc1ccccc1, which Potency is on record?
Its Potency is “inactive”.

With FC(F)(F)c1ccccc1-n1ccnc1 as the compound, how does the Potency read?
Its Potency is “inactive”.

How did the Potency turn out when CCCCOCCOCCOCc1cc2c(cc1CCC)OCO2 was run?
The Potency was “inactive”.

For CCN1CCc2nc(N)oc2CC1, which Potency is on record?
The Potency was “inactive”.

For O=C(CCNNC(=O)c1ccncc1)NCc1ccccc1, which Potency is on record?
The Potency was “inactive”.

C[N+](C)(C)CCOC(=O)CCC(=O)OCC[N+](C)(C)C was tested. Which Potency did it give?
Its Potency is “inactive”.

CN(C)CCOC(=O)COc1ccc(Cl)cc1 was tested. Which Potency did it give?
The Potency was “inactive”.

How did the Potency turn out when NC/C=C/C(=O)O was run?
The Potency was “inactive”.

CCN(CC)CC(=O)Nc1c(C)cccc1C was tested. Which Potency did it give?
The Potency was “inactive”.

How did the Potency turn out when CCN1CCC[C@H]1CNC(=O)c1c(O)c(Cl)cc(Cl)c1OC was run?
Its Potency is “inactive”.
